In PubChem BioAssay (NCATS):
Records with an inconclusive call do not appear. A call without a number means that no potency is given here. A number with no mark means an inactive call. Calls of active or inactive are those of the source. Calls follow the shape of the dose curve; as a rule, active = well fitted cell-killing curve with a large enough effect; inconclusive = small, poorly fitted or top-dose-only effect; inactive = flat fitted curve, though single readings scatter.

Assay: qHTS of pediatric cancer cell lines to identify multiple opportunities for drug repurposing: Primary screen for TC32 cells (AID 1347089); also: nearly all actives have a fitted effect of over 60% in size
Conditions: TC32 Ewing sarcoma viability, CellTiter-Glo luminescence, 48 h; series mostly up to 45.8 µM
Method in brief: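 A viability screen of TC32 cells was run over 48 h, with primary MIPE doses spanning 0.78 nM–46 µM and NPC doses 0.59 nM–46 µM. ATP luminescence (CellTiter-Glo) served as the read-out.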
Potency is read from the fitted curve at half-maximal effect.

Which Potency does the source give for NC(=O)Nc1sc(-c2ccc(F)cc2)cc1C(N)=O here?
Its Potency is 3700 nM (active).

With CC(C)(N)c1ccc(-c2nc3ccccc3nc2-c2ccccc2)cc1 as the compound, how does the Potency read?
The Potency was “inactive”.

For C=C(C)[C@@H]1CC[C@]2(C(=O)O)CC[C@]3(C)[C@H](CC[C@@H]4[C@@]5(C)CC[C@H](O)C(C)(C)[C@@H]5CC[C@]43C)[C@@H]12, which Potency is on record?
The Potency was “inactive”.

With C=C1C(=O)O[C@H]2[C@@H]1CCC(C)=CCC[C@@]1(C)O[C@@H]21 as the compound, how does the Potency read?
The Potency was 23400 nM (active).

For C=Cc1c(C)c2cc3nc(cc4[nH]c(cc5nc(cc1[nH]2)C(C)=C5CCC(=O)O)c(CCC(=O)OC)c4C)[C@@]1(C)C3=CC=C(C(=O)OC)[C@H]1C(=O)OC, which Potency is on record?
The Potency was 5870 nM (active).

For Cc1ccc([N+](=O)[O-])cc1S(=O)(=O)N(C)N=Cc1cnc2ccc(Br)cn12, which Potency is on record?
Its Potency is 82.9 nM (active).

Which Potency does the source give for CCc1nc(-c2cccc(C)c2)c(-c2ccnc(NC(=O)c3ccccc3)c2)s1 here?
Its Potency is “inactive”.

For CCCc1nc(C(C)(C)O)c(C(=O)O)n1Cc1ccc(-c2ccccc2-c2nn[nH]n2)cc1, which Potency is on record?
The Potency was “inactive”.

Which Potency does the source give for CC(C)N(CC[C@H](c1ccccc1)c1cc(CO)ccc1O)C(C)C here?
The Potency was “inactive”.

With CC(C)N1[N]C(=C2C=c3cc(O)ccc3=N2)c2c(N)ncnc21 as the compound, how does the Potency read?
Its Potency is 2940 nM (active).

Which Potency does the source give for CC(C)(O)CC[C@@H](O)[C@](C)(O)[C@H]1CC[C@@]2(O)C3=CC(=O)[C@@H]4C[C@@H](O)[C@@H](O)C[C@]4(C)[C@@H]3CC[C@]12C here?
Its Potency is “inactive”.

For CN[C@H]1[C@@H](O)[C@@H]2O[C@@H]3O[C@H](C)CC(=O)[C@]3(O)O[C@@H]2[C@@H](NC)[C@H]1O, which Potency is on record?
The Potency was 13100 nM (active).

Which Potency does the source give for C[C@H](CCC(=O)O)[C@H]1CCC2C3C[C@H](O)[C@@H]4C[C@H](O)CC[C@]4(C)C3CC[C@@]21C (some centres undefined) here?
The Potency was “inactive”.

With O=C1c2cccc(O)c2C(=O)c2c(O)cc(CO)cc21 as the compound, how does the Potency read?
Its Potency is “inactive”.

With C[C@]12CC[C@@H]3c4ccc(O)cc4CC[C@H]3[C@H]1CC[C@H]2O as the compound, how does the Potency read?
Its Potency is “inactive”.

Which Potency does the source give for Cc1ccccc1C(=O)Nc1ccc(C(=O)N2CCCC(O)c3cc(Cl)ccc32)c(C)c1 (centres undefined) here?
Its Potency is “inactive”.

Which Potency does the source give for COc1ccc(CCC(=O)c2c(O)cc(O[C@@H]3O[C@H](CO)[C@@H](O)[C@H](O)[C@@H]3O[C@@H]3O[C@@H](C)[C@H](O)[C@@H](O)[C@@H]3O)cc2O)cc1O here?
The Potency was “inactive”.

With CCc1cnn2c(NCc3ccc[n+]([O-])c3)cc(N3CCCC[C@@H]3CCO)nc12 as the compound, how does the Potency read?
The Potency was 131 nM (active).

With CC(C)C[C@H](NC(=O)CNC(=O)c1cc(Cl)ccc1Cl)B1OC(=O)CC(CC(=O)O)(C(=O)O)O1 (some centres undefined) as the compound, how does the Potency read?
The Potency was 2940 nM (active).

For COc1cccc2c1C(=O)c1c(O)c3c(c(O)c1C2=O)C[C@@](O)(C(=O)CO)C[C@@H]3O[C@H]1C[C@H](N)[C@H](OC2CCCCO2)[C@H](C)O1 (some centres undefined), which Potency is on record?
Its Potency is 3700 nM (active).

Which Potency does the source give for COC(=O)[C@@H]1[C@H]2C[C@@H]3c4[nH]c5ccccc5c4CCN3C[C@@H]2CC[C@@H]1O here?
Its Potency is “inactive”.

Which Potency does the source give for CNC(=O)c1cccc(-c2ccc3c(N4CCOC[C@H]4C)nc(N4CCOC[C@H]4C)nc3n2)c1 here?
Its Potency is 523 nM (active).

For C[C@@H](Cc1cc2c(c(C(N)=O)c1)N(CCCO)CC2)NCCOc1ccccc1OCC(F)(F)F, which Potency is on record?
The Potency was “inactive”.

Which Potency does the source give for CC[C@@]1([C@@H]2O[C@@H]([C@H]3O[C@@](O)(CO)[C@H](C)C[C@H]3C)C[C@H]2C)CC[C@H]([C@]2(C)CC[C@]3(C[C@H](O)[C@@H](C)[C@@H]([C@@H](C)[C@@H](OC)[C@H](C)C(=O)O)O3)O2)O1 here?
The Potency was 1610 nM (active).

For CC(=O)C1=C(O)C=C2Oc3c(C(C)=O)c(O)c(C)c(O)c3C2(C)C1=O (centres undefined), which Potency is on record?
The Potency was “inactive”.

Which Potency does the source give for N#CC(=C(O)c1ccc(Cl)cc1Cl)c1nc2cc(Cl)ccc2c(=O)[nH]1 here?
The Potency was “inactive”.

Which Potency does the source give for CC(=O)NCC(=O)N1[C@H]2CC[C@H]1c1cc(Nc3ncc(C(F)(F)F)c(NC4CCC4)n3)ccc12 here?
The Potency was 131 nM (active).

With Nc1ccn(C2CO[C@H](CO)O2)c(=O)n1 (some centres undefined) as the compound, how does the Potency read?
Its Potency is “inactive”.

For NC(=O)c1ncn([C@@H]2O[C@H](CO)[C@@H](O)[C@@H]2O)c1N, which Potency is on record?
Its Potency is “inactive”.

For Cc1cc(O)c2c(c1)C(=O)c1cccc(O)c1C2=O, which Potency is on record?
The Potency was “inactive”.

For CC(C)Oc1ccc(C(=O)N[C@H](CNC(=O)CN(C)C)Cc2ccc(-c3cn4cccc([C@H](C)O)c4n3)cc2)cc1Cl, which Potency is on record?
The Potency was 370 nM (active).

With COC(=O)[C@H](CCCN=C(N)N)NS(=O)(=O)c1ccc(C)cc1 as the compound, how does the Potency read?
The Potency was “inactive”.

With CC(C)c1cc(C(C)C)c(CC(=O)NS(=O)(=O)Oc2c(C(C)C)cccc2C(C)C)c(C(C)C)c1 as the compound, how does the Potency read?
The Potency was “inactive”.

With COC[C@H](NC(=O)c1cnc(C)s1)C(=O)N[C@@H](COC)C(=O)N[C@@H](Cc1ccccc1)C(=O)[C@@]1(C)CO1 as the compound, how does the Potency read?
Its Potency is 587 nM (active).

Which Potency does the source give for CN1C(C(=O)Nc2ccccn2)=C(O)c2sc(Cl)cc2S1(=O)=O here?
The Potency was “inactive”.

Which Potency does the source give for C[C@@H](Oc1ccc2[nH]nc(C=Cc3cnn(CCO)c3)c2c1)c1c(Cl)cncc1Cl here?
Its Potency is 18600 nM (active).

For O=C1NC(=O)[C@@H](c2cn3c4c(cccc24)CCC3)[C@H]1c1c[nH]c2ccccc12, which Potency is on record?
Its Potency is 2340 nM (active).

With CCOc1cc2c(c(F)c1OCC)C(=N)N(CC(=O)c1cc(N3CCOCC3)c(OC)c(C(C)(C)C)c1)C2 as the compound, how does the Potency read?
Its Potency is “inactive”.

For CC(C)(C)[C@H](NC(=O)c1ccc(N)c(Cl)c1)C(=O)N1CCC[C@@H]1C(=O)N[C@H](C#N)CC(=O)O, which activity change, negative = cytotoxic is on record?
Its activity change, negative = cytotoxic is 10.4% [at 4.81 µM].
